PubChem BioAssay AID827 (SRMLSC, 2007)
Out of some 140,000 compounds screened, about 1,700 (1.2%) were called active. The sample as a whole holds a higher share of actives than the screen did. A number with no mark means an inactive call.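 The calls were made as follows: active = viability at or below a set limit, 4 SD under the median of all tested compounds (cut at about 3.7% in these data); inactive = the rest.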

experiment: growth suppression of PTEN-null HCT116, primary screen, cell-based, CellTiter-Glo (AID 827); settings: 60 h, at 10 µM, active compounds read low;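 also: PTEN knockout HCT116 line with beta catenin targeted HCT116 as companion control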

Compound	viability
S=c1[nH]nc(-c2cccnc2)n1/N=C/C(Cl)=C\c1ccccc1	8.01%
CCCCCCc1cc2cc(-c3nnc(-c4ccccc4)o3)c(=O)oc2cc1O	1.84% (active)
N#C/C(C(=O)N1CCOCC1)=C1/SC(Cc2ccc(F)cc2)C(=O)N1c1ccccc1 (centres undefined)	89.2%
C=CCOc1ccc(/C=N/NC(=O)C(C)Sc2ccccn2)cc1OCC (centres undefined)	103%
CCCc1cc(=O)[nH]c(SCC(=O)N2CCN(S(=O)(=O)c3ccc(C)cc3C)CC2)n1	93%
C=CCNC(=O)c1ccccc1NC(=O)c1ccc(Cl)c(S(=O)(=O)Nc2cccc(C)c2C)c1	55.4%
Cc1cc(F)ccc1S(=O)(=O)N1CCCOC1CNC(=O)C(=O)NCCC1=CCCCC1 (centres undefined)	93.5%
O=C(/C=C/c1ccc(Cl)cc1Cl)c1cccnc1	0.59% (active)
Cc1ccc(C2=N/C(=C\c3ccc(OS(=O)(=O)c4ccc(C)cc4)cc3)C(=O)O2)cc1	92.6%
O=C(NCc1ccc2c(c1)OCO2)c1ccc2c(c1)C(=O)N(CC1CCCO1)C2=O (centres undefined)	1.19% (active)
C/C(=N/NS(=O)(=O)c1ccccc1)c1ccc(NC(=O)C(F)(F)F)cc1	96.4%
CCC1CCc2c(sc(NC(C)=O)c2C#N)C1 (centres undefined)	95.5%
Cn1cc(C(=O)NCc2ccccc2F)cn1	102%
CCC(=O)Nc1ccc(C(=O)Nc2ccc3c(c2)C(=O)N(CC2CCCO2)C3=O)cc1 (centres undefined)	107%
CCCCC(C(=O)OCC(=O)c1ccc(OC)cc1)N1C(=O)c2ccccc2C1=O (centres undefined)	97.5%
CC(C)n1c(C(O)c2ccccc2)nc2ccccc21 (centres undefined)	101%
COC(=O)N/N=C/c1ccc(-c2ccc(Cl)c(Cl)c2)o1	68.4%
COc1ccccc1N1N=C(c2cccs2)CC1c1ccccc1 (centres undefined)	65%
Cc1nc(C)c(C(=O)Nc2cccc(C)c2C)o1	109%
Cc1ccc(-n2[nH]c(C)c(/C=N/NC(=O)c3cccc([N+](=O)[O-])c3)c2=O)cc1C	2.5% (active)
O=C(NCCc1ccccc1)C1CCC(Cn2c(=O)c3ccccc3n(Cc3cccnc3)c2=O)CC1 (centres undefined)	63.7%
Cc1cccc(C)c1NC(=O)C(c1ccccc1)N1CC(=O)Nc2ccccc21 (centres undefined)	66%
CCOC(=O)CN(Cc1ccc(OC)c(OC)c1)S(=O)(=O)c1ccc(OC)cc1	96.9%
CC(CC(=O)Nc1cc(C(F)(F)F)ccc1Cl)c1ccccc1 (centres undefined)	51.3%

Compound	viability
Cc1cc(C)c2c(n1)sc1c(=O)n(-c3ccccc3)c(=O)[nH]c12	97.1%
O=C1/C(=C\c2cccnc2)CN(Cc2ccccc2)C/C1=C\c1cccnc1	1.06% (active)
COc1ccc2nc(Nc3nc4ccc(NC(C)=O)cc4s3)sc2c1	1.64% (active)
COCCCNC(=O)Cn1cc(/C=C(\C#N)C(=O)N2CCN(c3ccccc3)CC2)c2ccccc21	86.2%
O=C(CCCN1C(=O)c2cccc3cccc(c23)C1=O)N1CCN(Cc2ccc3c(c2)OCO3)CC1	89.4%
O=C1OC(c2ccc(Cl)cc2)=N/C1=C\c1cccnc1	90.6%
O=C1NC(c2ccccc2)CCC1(Cl)Cl (centres undefined)	95.3%
CC(C)CCN1C(=O)c2ccc(C(=O)Nc3cccc(S(N)(=O)=O)c3)cc2C1=O	88.8%
COC(=O)NNC(=O)C1CCC(C)CC1 (centres undefined)	97%
c1ccc2[nH]c(NCCN3CCOCC3)nc2c1	103%
Cc1[nH]n(-c2ccccc2)c(=O)c1/C=N/NC(=O)c1ccoc1C	3.19% (active)
CN1CCN(CC(=O)Nc2sc3c(c2C#N)CCC(C(C)(C)C)C3)CC1 (centres undefined)	3.39% (active)
COc1ccccc1N1CCN(C(=O)CN(Cc2ccc(Cl)cc2)S(C)(=O)=O)CC1	68.5%
Cc1nc(-c2ccccc2)sc1C(=O)/C=C/c1ccccc1	6.16%
CCCc1cc(-c2nc(-c3ccc(C)cc3)cs2)ccn1	26.2%
O=C(CCCN1C(=O)/C(=C/c2ccco2)SC1=S)Nc1ccccc1	24%
Cc1cccc(C)c1Nc1nnc(SCC(=O)Nc2sccc2C#N)s1	92.1%
NS(=O)(=O)c1ccc(CCNC(=S)Nc2ccc(S(N)(=O)=O)cc2)cc1	96.8%
COC(=O)c1ccc(C(=O)OC)c(NC(=S)N2CCN(c3cc(Cl)ccc3C)CC2)c1	90.3%
CN(Cc1ccccc1)Cc1ccccc1F	101%
CC1CCN(C(=S)NC2CC3CCC2C3)CC1 (centres undefined)	95.9%
O=C(CC(O)(C(F)(F)F)C(F)(F)F)Nc1ccc(Cl)c(Cl)c1	2.05% (active)
Cn1c(C(=O)NCCN2CCc3ccccc3C2)cc2c(=O)[nH]c3ccccc3c21	75.8%
Cc1cccc(NC(=O)CSc2nc3[nH]ncc3c(=O)[nH]2)c1	90.2%

Compound	viability
O=C(/C=C/c1ccccc1)c1ccccc1O	83.3%
O=C(Nc1cc(C(F)(F)F)ccc1Cl)C(=O)N1CCCCC1	91.1%
CCCCCC(=O)NC(=S)NNC(=O)c1ccc([N+](=O)[O-])cc1	37.4%
CCCCCNC(=O)c1cccnc1SCC(=O)Nc1ccccc1OC	91.1%
CCOc1cc(/C=N/NC(=O)OC)ccc1OCCSc1ccc(Cl)cc1	93.7%
O=C(CN1C(=O)NC2(CCCCCC2)C1=O)NCc1cccs1	102%
O=C(COc1ccc(/C=N/NC(=O)c2ccc(O)cc2)cc1)Nc1ccc([N+](=O)[O-])cc1	60.2%
O=[N+]([O-])c1ccc(C=Nc2ccc(Cl)cc2Cl)s1	2.41% (active)
CCOc1ccc(S(=O)(=O)N(CC(=O)NCC(F)(F)F)Cc2ccco2)cc1	99.2%
CC1CCN(c2ccc(C(=O)Nc3nnc(C4CC4)s3)cc2[N+](=O)[O-])CC1	96.1%
COc1ccc(C2CC(c3ccccc3)=NN2C(=O)c2ccc(Cl)c([N+](=O)[O-])c2)cc1 (centres undefined)	10.4%
OC(CNCC1CCCO1)Cn1c2ccc(Br)cc2c2cc(Br)ccc21 (centres undefined)	1.31% (active)
Cc1ccc(Cl)cc1N1CCN(C(=O)c2cccc3c(=O)c(C)c(-c4ccccc4)oc23)CC1	1.24% (active)
CCOC(=O)c1cccnc1NC(=O)c1ccncc1	101%
COc1ccc(C(CCN(Cc2ccc(OC)c(OC)c2)C(=O)CCl)c2ccccc2)cc1 (centres undefined)	1.54% (active)
COC(=O)Cc1ccc(NC(=S)NCc2ccc(Cl)cc2)cc1	83.4%
COc1ccc(OCc2cn3c(C)cc(C)nc3n2)cc1	99.6%
CC(=O)NCCC(=O)Nc1nc(C)c(Cc2ccc3c(c2)OCO3)s1	99.8%
COC(=O)CN1C(=S)N(c2ccccc2)C(=O)C1CC(=O)Nc1ccc(Cl)cc1 (centres undefined)	91.3%
COc1ccc(O[C@H]2C=C[C@@H](c3ccccc3)O[C@@H]2CO/N=C/C[C@@H]2C=C[C@H](OC(C)=O)[C@@H](COC(C)=O)O2)cc1	85%
O=[N+]([O-])c1c(NCCO)cc(Sc2nc3ccccc3s2)c2nonc12	1.48% (active)
CCCNC(=O)OC[C@H]1O[C@H](CCO/N=C/[C@@H](NS(=O)(=O)c2ccc(C)cc2)[C@H](C)/C=C/CC(=O)OC)C=C[C@@H]1Oc1ccc(OC)cc1	0.23% (active)
c1ccc2c(c1)C(=NC1CCCCC1)NC2=NC1CCCCC1	1.88% (active)
Cc1cc(C)cc(NC(=S)NCc2ccc(F)cc2)c1	78.2%

Compound	viability
Cc1nn(Cc2ccccc2)c(C)c1C(=O)NCCN1C(=O)S/C(=C\c2ccc(F)cc2)C1=O	97.4%
CCc1nnc(NC(=O)[C@@H](NC(=O)c2cccc(C)c2)C(C)C)s1	80.8%
O=C1/C(=C\c2ccccc2Cl)SC(=S)N1CCC(=O)N1CCCc2ccccc21	2.6% (active)
O=C(CN1C(=O)C2C3CCC(C3)C2C1=O)Oc1ccc2ccccc2c1 (centres undefined)	86%
O=C(NCCc1ccccn1)c1cc(-c2ccc(Cl)cc2)nc2ccccc12	98.1%
CCN1/C(=C/c2ccc3ccc(C)cc3[n+]2CC)Sc2ccccc21	2.61% (active)
CSc1nc(N)c(C#N)c(-c2ccccc2Cl)c1C#N	86.3%
O=C(Nc1ccccc1)/C(=C/c1ccc([N+](=O)[O-])cc1)NC(=O)c1ccccc1	95.2%
CCn1nc(C)c(/C=N/NC(=O)Cc2ccc(Cl)cc2)c1C	91.7%
CN1CCN(CCCNC(=O)c2cc3c(=O)oc4ccccc4c3s2)CC1	109%
Cc1ccc(CN2C(=O)N/C(=C/c3cc(C)n(-c4ccccn4)c3C)C2=O)cc1	84.5%
COc1ccc(CC(=O)N/N=C(\C)c2ccccn2)cc1	4.88%
Cc1ccc(-c2nn(-c3ccccc3)cc2C(=O)Nc2cccc(S(=O)(=O)N3CCOCC3)c2)cc1	89.5%
Cc1cc(Cl)ccc1NC(=S)N1CCC(C(N)=O)(N2CCCCC2)CC1	88.6%
COc1cccc2cc(C(=O)N3CCN(C(=O)c4ccccc4)CC3)c(=O)oc12	87.7%
Cc1ccc(-n2c(SCC(=O)N/N=C/C=C/c3ccccc3[N+](=O)[O-])nc3ccccc3c2=O)cc1	85.4%
COc1ccc(Nc2cc(C)nc(-n3nc(C)cc3C)n2)cc1	18.6%
Cc1[nH]n(-c2ccc(Cl)cc2)c(=O)c1/C=N/n1c(C)nc2ccccc2c1=O	33.6%
O=C(O)C1CC(=O)N(Cc2cccnc2)C1 (centres undefined)	100%
Cc1cc(C)cc(OCC(=O)Nc2nc3ccc([N+](=O)[O-])cc3s2)c1	103%
CCOC(=O)C1=C(c2ccc(OC)cc2)C(=O)c2ccccc2C1=O	1.48% (active)
O=C(Cn1cnc2ccccc21)N/N=C/c1ccco1	97.9%
